Data from PubChem BioAssay AID1159580 (chemical genetic matrix, 2015).
Several values for one entry are separate records, joined by “and”; a condition that tells them apart may be missing. Equal values may be shown once. Out of some 5,500 compounds screened, about 2,000 (36%) were called active. Inconclusive results (about 18%) are left out. No stated cut-off is given here; in the data, active means normalized growth mostly below about 0.91 (no sharp cut-off); inconclusive means no clear call, values can overlap the other calls; inactive means mostly above about 0.92. The list shows a part of the results.

Test: chemical genetic growth profiling, strain panel (AID 1159580);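 further: tested at 20 µM; growth read once vehicle control cultures reached saturation at 30 °C; 1 = growth at the plate median or of vehicle wells; lower values mean less growth of the strain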
Conditions: S. cerevisiae deletion strains, growth OD

Measured: normalized growth

CC(=O)OCC(=O)[C@@]12OC3(CCCC3)O[C@@H]1CC1C3CCC4=CC(=O)C=C[C@]4(C)[C@@]3(F)[C@@H](O)C[C@@]12C (stereo partly specified)
inactive: locus YAL013W, strain DEP1, active compounds read low 1.02 | locus YAL021C, strain ccr4, active compounds read low 1.01 | locus YAL026C, strain drs2, active compounds read low 1.02 | locus YAL030W, strain snc1, active compounds read low 1.02 | locus YBL061C, strain skt5, active compounds read low 1.03 | locus YBR009C, strain hhf1, active compounds read low 1.01 | locus YBR021W, strain FUR4, active compounds read low 1.02 | locus YBR023C, strain chs3, active compounds read low 1.01 | locus YBR171W, strain sec66, active compounds read low 1.02 | locus YBR229C, strain ROT2, active compounds read low 1.02 | locus YBR231C, strain swc5, active compounds read low 1.02 | locus YBR279W, strain paf1, active compounds read low 1.01 | locus YCL011C, strain gbp2, active compounds read low 1.02 | locus YCL016C, strain dcc1, active compounds read low 1.01 | locus YCL029C, strain bik1, active compounds read low 0.985 | locus YCL069W, strain vba3, active compounds read low 1.02 | locus YCR088W, strain abp1, active compounds read low 1.02 | locus YDL005C, strain med2, active compounds read low 1.02 | locus YDL035C, strain GPR1, active compounds read low 1.01 | locus YDL040C, strain nat1, active compounds read low 1.02 | locus YDL074C, strain BRE1, active compounds read low 0.972 | locus YDL101C, strain DUN1, active compounds read low 1.01 | locus YDL134C, strain PPH21, active compounds read low 1.01 | locus YDL185W, strain tfp1, active compounds read low 1 | locus YDL192W, strain arf1, active compounds read low 1 | locus YDR001C, strain nth1, active compounds read low 1.02 | locus YDR069C, strain doa4, active compounds read low 1.01 | locus YDR101C, strain arx1, active compounds read low 0.984 | locus YDR137W, strain rgp1, active compounds read low 1.02 | locus YDR150W, strain NUM1, active compounds read low 1.02 | locus YDR159W, strain sac3, active compounds read low 1.02 | locus YDR162C, strain NBP2, active compounds read low 1.02 | locus YDR195W, strain ref2 1.03 | locus YDR297W, strain sur2, active compounds read low 1.02 | locus YDR318W, strain mcm21, active compounds read low 1 | locus YDR334W, strain swr1, active compounds read low 1.02 | locus YDR335W, strain msn5, active compounds read low 1.01 | locus YDR388W, active compounds read low 1 | locus YDR392W, strain spt3, active compounds read low 1.03 | locus YDR502C, strain sam2, active compounds read low 1.02 | locus YEL003W, strain gim4, active compounds read low 1.02 | locus YEL037C, strain rad23, active compounds read low 1.02 | locus YEL061C, strain CIN8 (second series), active compounds read low 1.03 | locus YEL061C, strain CIN8, active compounds read low 1.01 | locus YER015W, strain faa2, active compounds read low 1.01 | locus YER016W, strain bim1, active compounds read low 1.03 | locus YER110C, active compounds read low 1 | locus YER111C, strain swi4, active compounds read low 1.02 | locus YER155C, strain BEM2 (second series), active compounds read low 1.08 | locus YER155C, strain BEM2, active compounds read low 1.02 | locus YER167W, strain BCK2, active compounds read low 1.02 | locus YFR010W, strain ubp6, active compounds read low 1.02 | locus YGL078C, strain dbp3, active compounds read low 0.987 | locus YGL086W, strain mad1, active compounds read low 1 | locus YGL167C, strain pmr1, active compounds read low 1.03 | locus YGL173C, strain kem1, active compounds read low 1.02 | locus YGL227W, strain vid30, active compounds read low 1.02 | locus YGL240W, strain doc1, active compounds read low 1.03 | locus YGL248W, strain PDE1, active compounds read low 1.01 | locus YGL253W, strain hxk2, active compounds read low 0.963 | locus YGR078C, strain PAC10, active compounds read low 1.01 | locus YGR135W, strain pre9, active compounds read low 0.989 | locus YGR229C, strain SMI1, active compounds read low 1.03 | locus YGR252W, strain gcn5, active compounds read low 1.04 | locus YHR013C, strain ard1, active compounds read low 1.03 | locus YHR027C, strain rpn1, active compounds read low 1.02 | locus YHR030C, strain SLT2, active compounds read low 1.01 and 0.976 | locus YHR079C, strain IRE1 (second series), active compounds read low 0.986 | locus YHR079C, strain IRE1, active compounds read low 0.978 | locus YHR094C, strain hxt1, active compounds read low 0.991 | locus YHR129C, strain ARP1, active compounds read low 1.01 | locus YHR142W, strain chs7, active compounds read low 1 | locus YHR200W, strain rpn10, active compounds read low 0.994 | locus YIL066C, strain RNR3, active compounds read low 1.01 | locus YIL073C, strain SPO22, active compounds read low 0.966 | locus YIL125W, strain kgd1, active compounds read low 1.01 | locus YIR030C, strain dcg1, active compounds read low 0.992 | locus YJL092W, strain hpr5, active compounds read low 1.02 | locus YJL095W, strain BCK1 (second series), active compounds read low 1.02 | locus YJL095W, strain BCK1, active compounds read low 1.01 and 0.989 | locus YJL115W, strain asf1, active compounds read low 1.03 | locus YJL129C, strain trk1, active compounds read low 1.01 | locus YJL134W, strain LCB3, active compounds read low 1.01 | locus YJL154C, strain vps35, active compounds read low 1.02 | locus YJL164C, strain tpk1, active compounds read low 1 | locus YJL166W, strain qcr8, active compounds read low 1.02 | locus YJL168C, strain set2, active compounds read low 1 | locus YJL187C, strain SWE1 (second series), active compounds read low 1.01 | locus YJL187C, strain SWE1, active compounds read low 1.03 | locus YJR043C, strain POL32, active compounds read low 0.988 | locus YJR066W, strain TOR1, active compounds read low 0.968
